KB-V1 cytotox = KB-V1 MDR subline cytotoxicity; KB-V1 MDR cells viability, CellTiter-Glo, 72 h; Potency, µM (top dose mostly 46.1 µM), actives largely listed as cytotoxic; actives 3.4% (n = 400,000); also: nearly all actives have a fitted effect of over 60% in size
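Compound-treated KB-V1 multidrug-resistant cells, 72 h, 37 degrees C; viability by CellTiter-Glo. Fitted qHTS curves give the values.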
PI4K2A block = blocks human PI4K2A kinase activity | Q9BTU6 | actives 0.13% (n = 420,000) | purified PI4K2A, ADP-Glo luminescence, 1 h; stronger effect = lower value | activity change, negative = inhibition, % at 76.9 µM; in the data active = activity change below about -50%; inconclusive = mostly about -30% to -49%
Target sequence (Q9BTU6 whole entry, looked up): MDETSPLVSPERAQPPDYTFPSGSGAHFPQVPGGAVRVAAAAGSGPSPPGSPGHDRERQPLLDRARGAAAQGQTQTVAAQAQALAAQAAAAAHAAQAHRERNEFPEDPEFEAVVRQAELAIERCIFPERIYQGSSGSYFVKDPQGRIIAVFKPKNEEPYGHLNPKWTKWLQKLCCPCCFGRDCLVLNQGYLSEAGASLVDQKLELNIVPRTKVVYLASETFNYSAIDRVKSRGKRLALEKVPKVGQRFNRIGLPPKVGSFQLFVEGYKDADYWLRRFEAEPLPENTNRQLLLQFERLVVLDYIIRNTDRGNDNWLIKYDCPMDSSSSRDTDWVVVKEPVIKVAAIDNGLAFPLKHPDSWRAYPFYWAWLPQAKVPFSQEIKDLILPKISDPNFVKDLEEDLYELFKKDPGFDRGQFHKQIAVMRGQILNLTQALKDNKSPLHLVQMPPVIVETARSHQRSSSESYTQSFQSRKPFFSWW
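In this quantitative HTS, ADP production by PI4K2A was quantified luminescently after 1 h at ambient temperature; 100 microM adenosine served as plate-quality control.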
A549 tox = A549 cytotoxicity, counter-screen for Nrf2 inhibitors; A549 ARE-Fluc cells, CellTiter-Fluor viability, 18-24 h; Potency, µM (titrated, usually from 46 µM), actives largely listed as inhibitors; actives 0.16% (n = 390,000); AID 504648
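A549 ARE-Fluc cells in 5% FBS OPTI-MEM, 5000 cells/well, rested 2 h then exposed to compounds in concentration-response for 18-24 h at 37 °C. Viability by CellTiter-Fluor fluorescence (Ex 405/Em 525) after 30 min; luciferase luminescence (BugLite, 15 min, RT) read afterwards.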
KB-3-1 tox = kills parental KB-3-1 adenocarcinoma cells | KB-3-1 viability, CellTiter-Glo ATP luminescence, 72 h | Potency, µM (top dose mostly 46.1 µM), hits mostly cytotoxic | actives 1.4% (n = 400,000) | AID 1347075; also: nearly all actives have a fitted effect of over 60% in size
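Parental KB-3-1 adenocarcinoma cells in phenol-red-free DMEM with 10% FBS were pin-treated with compounds at several concentrations, incubated 72 h at 37 °C, and viability read by CellTiter-Glo luminescence; concentration-effect curves were fitted after normalization.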
Nrf2 block = Nrf2 pathway inhibition | A549 ARE-Fluc reporter, luciferase luminescence, 18-24 h | Potency, µM (doses to about 46 µM), most hits filed as inhibitors | actives 2.1% (n = 360,000) | AID 504444; also: nearly all actives have a fitted effect of over 60% in size
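Two sequential reads on A549 ARE_Fluc cells exposed to compound for 18-24 h: a CellTiter-Fluor fluorescence read for viability, then a luciferase luminescence read for Nrf2/ARE activity.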
Giardia killer = kills Giardia lamblia; activity change, % at 7.66 µM, hits read low; actives 0.15% (n = 340,000); Giardia lamblia trophozoite viability; in the data active = activity change below about -80%; inconclusive = between about -30% and that limit;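 also: parasites exposed to compound for two days anaerobically before the ATP read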
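Giardia lamblia trophozoites (100 cells/well) were incubated with compounds for 48 h at 37 deg C under anaerobic conditions. Viability was read as ATP content by one-step luminescence after 15-30 min at room temperature.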
A number is an active result. Shown are actives, neighbours in structure and some others; about 5.7% of the full set was active somewhere. Unless noted, calls follow the shape of the dose curve; as a rule, active = well fitted curve in the direction sought with a large enough effect; inconclusive = small, poorly fitted or top-dose-only effect, or another doubt; inactive = no such curve, though single readings can be large; an effect the other way counts as inactive or inconclusive.

Results for CCN(CC)CCCNC(=S)N1CCN(c2nc(-c3ccccc3)cs2)CC1 ?
KB-V1 cytotox: inactive; PI4K2A block: inactive; A549 tox: inactive; KB-3-1 tox: inactive; Nrf2 block: inactive; Giardia killer: inactive

How did Cc1onc(-c2ccccc2Cl)c1C(=O)OCC(=O)Nc1cccc(S(=O)(=O)N(C)C)c1 do in these assays?
KB-V1 cytotox: 8.2µM; PI4K2A block: inactive; A549 tox: inactive; KB-3-1 tox: inconclusive; Nrf2 block: inconclusive; Giardia killer: inactive

Results for COc1ccccc1C1(CCNS(=O)(=O)c2ccc(C)cc2)CCOC(C(C)C)C1 (stereo not given) ?
KB-V1 cytotox: 3.7µM; PI4K2A block: inactive; A549 tox: inactive; KB-3-1 tox: inconclusive; Nrf2 block: inactive; Giardia killer: inactive

What do the screens show for `O=C(Nc1ccc2ccccc2c1)Nc1nnc(-c2ccc(Cl)cc2Cl)s1`?
KB-V1 cytotox: inactive; KB-3-1 tox: inactive

How did COc1cc(NC(=O)C2CCCN(S(=O)(=O)c3cccc4cccnc34)C2)cc(OC)c1 (stereo not given) do in these assays?
PI4K2A block: inactive

How did CCCCCOc1ccc(/C=N/NC(=O)CSc2nnc(-c3ccc(OC)cc3)n2-c2ccc(C)cc2)cc1 do in these assays?
PI4K2A block: inactive

Results for OCCN1CCCC12CCC(c1ccccc1)CC2 (stereo not given) ?
PI4K2A block: inactive

How did CCN(C(=O)Cn1c(SCc2ccccc2F)nc2cccnc21)c1ccccc1 do in these assays?
PI4K2A block: inactive; A549 tox: inactive; Nrf2 block: inactive

Results for N#Cc1ccc(S(=O)(=O)N2CCC(C(=O)N3CCN(Cc4ccc5c(c4)OCO5)CC3)CC2)cc1 ?
KB-V1 cytotox: inconclusive; PI4K2A block: inactive; A549 tox: inactive; KB-3-1 tox: inactive; Nrf2 block: 18µM; Giardia killer: inconclusive

How did Clc1ccccc1N1CCN(C2=Nc3ccccc3Sc3ccccc32)CC1 do in these assays?
PI4K2A block: inactive

Results for O=C(COc1ccccc1C(=O)Nc1ccccc1)Nc1ccc(-c2ccccc2)cc1 ?
KB-V1 cytotox: inactive; KB-3-1 tox: inactive

What do the screens show for `OCCN1CCN(c2ncnc3sc4c(c23)CCCC4)CC1`?
KB-V1 cytotox: inactive; PI4K2A block: inactive; A549 tox: inactive; KB-3-1 tox: inactive; Nrf2 block: inactive; Giardia killer: inactive

How did COCCCNC(=O)c1ccc2c(c1)N=C(C)c1c(C)ccc(C)c1S2 do in these assays?
KB-V1 cytotox: 0.052µM; PI4K2A block: inactive; A549 tox: inactive; KB-3-1 tox: 0.016µM; Nrf2 block: inactive

Results for O=C(c1ccc(Cl)c(S(=O)(=O)N2CCCCC2)c1)N1CCN(c2ccccc2)CC1 ?
PI4K2A block: inactive; A549 tox: inactive; Nrf2 block: 23.1µM; Giardia killer: inactive

How did CCCc1ccc(-c2cc(C(=O)NN3CCOCC3)c3ccccc3n2)cc1 do in these assays?
KB-V1 cytotox: 5.17µM; PI4K2A block: inactive; A549 tox: inactive; KB-3-1 tox: inactive; Nrf2 block: inconclusive; Giardia killer: inactive

What do the screens show for `Cc1noc(C)c1COc1ccccc1C(=O)N1CCN(S(=O)(=O)c2ccccc2Br)CC1`?
KB-V1 cytotox: inactive; PI4K2A block: inactive; A549 tox: inactive; KB-3-1 tox: inactive; Nrf2 block: inactive; Giardia killer: inactive

What do the screens show for `Cc1cc(C)c(C(=O)COC(=O)c2cc([N+](=O)[O-])ccc2N2CCOCC2)cc1C`?
KB-V1 cytotox: 18µM; PI4K2A block: inactive; A549 tox: inactive; KB-3-1 tox: inactive; Nrf2 block: inactive; Giardia killer: inactive

Results for Cn1cnnc1SCC(=O)Nc1ccc2nc(SCc3ccccc3F)sc2c1 ?
KB-V1 cytotox: 21µM; PI4K2A block: inactive; A549 tox: inactive; KB-3-1 tox: inactive; Nrf2 block: inconclusive; Giardia killer: inactive

What do the screens show for `Cc1ccc(NC(=O)C(Cc2ccccc2)n2cccc2)cc1C` (stereo not given)?
PI4K2A block: inactive; A549 tox: inactive; Nrf2 block: inconclusive

What do the screens show for `COc1ccc(S(=O)(=O)N2CCOCC2)cc1NC(=O)CO/N=C/c1ccccc1OC(F)F`?
KB-V1 cytotox: inconclusive; PI4K2A block: inactive; A549 tox: inactive; KB-3-1 tox: inactive; Nrf2 block: inactive; Giardia killer: inactive

How did COc1nc(Nc2ccccc2)nc(OC)n1 do in these assays?
KB-V1 cytotox: 8.2µM; PI4K2A block: inactive; A549 tox: inactive; KB-3-1 tox: inconclusive; Nrf2 block: inactive; Giardia killer: inactive

How did COc1ccc(Nc2nc(C#N)nc(NC3CCCC3)n2)cc1 do in these assays?
A549 tox: inactive; Nrf2 block: inconclusive

What do the screens show for `CC(C)=CCC/C(C)=C/CNC(=O)C[C@H]1C[C@H](C(=O)N2CCCCC2)[C@@]2(CCc3ccccc3)c3[nH]c4cc(-c5ccco5)ccc4c3CCN2C1=O`?
KB-V1 cytotox: inactive; PI4K2A block: inactive; A549 tox: inactive; KB-3-1 tox: inactive; Nrf2 block: inactive; Giardia killer: inactive

Results for COc1ccc(Cl)cc1NC(=O)c1c(-c2ccccc2)noc1C ?
KB-V1 cytotox: inactive; PI4K2A block: inactive; A549 tox: inactive; KB-3-1 tox: inactive; Nrf2 block: inactive; Giardia killer: inactive

Results for COc1ccc(C(=O)OCCN2CCN(C3CN(Cc4cn(Cc5cccc(C)c5)nn4)S(=O)(=O)C3)CC2)cc1OC (stereo not given) ?
PI4K2A block: inactive

How did C[N+](C)(C)CCC(=O)N1C/C(=C/c2ccccc2)C(=O)/C(=C\c2ccccc2)C1 do in these assays?
KB-V1 cytotox: 10µM; PI4K2A block: inactive; A549 tox: inactive; KB-3-1 tox: inconclusive; Nrf2 block: inactive; Giardia killer: inactive

How did O=C1NC(c2cccc3ccccc23)Nc2ccc(Cl)cc21 (stereo not given) do in these assays?
KB-V1 cytotox: 0.23µM; PI4K2A block: inactive; A549 tox: inactive; KB-3-1 tox: 0.18µM; Nrf2 block: inconclusive; Giardia killer: inactive

What do the screens show for `Clc1ccc(CN2C3=NCCN3c3ccccc32)cc1Cl`?
KB-V1 cytotox: 21µM; PI4K2A block: inactive; A549 tox: inactive; KB-3-1 tox: inactive; Nrf2 block: inactive; Giardia killer: inactive

How did CCN1CCN(C(=O)c2c(-c3ccccc3)noc2C)CC1 do in these assays?
KB-V1 cytotox: inactive; PI4K2A block: inactive; A549 tox: inactive; KB-3-1 tox: inactive; Nrf2 block: inactive; Giardia killer: inactive

How did Cc1ccc(OCCSCc2nnc(NC(=O)Nc3cccc(Cl)c3)s2)cc1 do in these assays?
KB-V1 cytotox: inconclusive; PI4K2A block: inactive; A549 tox: inactive; KB-3-1 tox: 5.8µM; Nrf2 block: inactive; Giardia killer: inactive

What do the screens show for `Cc1cc2cc(CN(Cc3cccs3)C(c3nnnn3C(C)(C)C)C(C)C)c3nnnn3c2cc1C` (stereo not given)?
KB-V1 cytotox: 1.8µM; PI4K2A block: inactive; A549 tox: inactive; KB-3-1 tox: inactive; Nrf2 block: inactive; Giardia killer: inactive

Bioassay records (PubChem BioAssay)
